From PubChem BioAssay
Active and inactive are the calls of the source. Unless noted, the rule behind the calls is not given here.

Tests used:
[1] = compound effects on lung adenocarcinoma cell viability – A549, calcein-AM fluorescence, 48 h, basal, profiling panel (AID 1162); conditions: higher = more signal; note: test concentration not given here
[2] = compound effects on differentiated 3T3-L1 adipocyte viability – cell-based, 3T3-L1 adipocytes, calcein-AM fluorescence, 48 h, basal, profiling panel (AID 1163); conditions: 3T3-L1 adipocytes viability, higher = more signal; note: test concentration not given here
[3] = compound effects on hepatocellular carcinoma cell viability – HepG2, calcein-AM fluorescence, 48 h, basal, profiling panel (AID 1164); conditions: higher = more signal; note: test concentration not given here
[4] = compound effects on multiple myeloma cell viability – MM1S, calcein-AM fluorescence, 48 h, basal, profiling panel (AID 1165); conditions: higher = more signal; note: test concentration not given here
[5] = calcein-AM signal in unstimulated myeloma cells – cell-based, calcein-AM fluorescence, 48 h, PK04 Diversity Set, profiling panel (AID 1166); conditions: RPMI8226 myeloma viability, higher = more signal;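 note: cells grown under basal conditions without added stimulus; test concentration not given here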
[6] = JC-1 mitochondrial signal, unstimulated HepG2 cells – cell-based, JC-1 fluorescence, 24 h, 100 nL compound, profiling panel (AID 1167); conditions: HepG2 mitochondrial potential, higher = more signal; note: test concentration not given here
[7] = JC-1 mitochondrial signal, unstimulated adipocytes – cell-based, JC-1 fluorescence, 3T3-L1 adipocytes, 24 h, 100 nL compound, profiling panel (AID 1168); conditions: JC-1 mitochondrial fluorescence, higher = more signal, called active from +8 up or from −8 down; note: test concentration not given here
[8] = JC-1 mitochondrial signal, unstimulated myeloma cells – cell-based, JC-1 fluorescence, RPMI8226, 24 h, 100 nL compound, profiling panel (AID 1169); conditions: JC-1 mitochondrial potential fluorescence, higher = more signal; note: test concentration not given here
[9] = JC-1 mitochondrial signal, unstimulated MM1S myeloma – cell-based, JC-1 fluorescence, 24 h, 100 nL compound, profiling panel (AID 1170); conditions: MM1S mitochondrial potential, higher = more signal; note: test concentration not given here
[10] = resazurin metabolic signal in A549 cells – cell-based, resazurin fluorescence, 24 h, PK04 Diversity Set, profiling panel (AID 1171); conditions: A549 viability, higher = more signal, called active from +8 up or from −8 down; note: test concentration not given here
[11] = resazurin metabolic signal in HepG2 cells – cell-based, resazurin fluorescence, 24 h, PK04 Diversity Set, profiling panel (AID 1172); conditions: HepG2 viability, higher = more signal; note: test concentration not given here
[12] = budding yeast growth changes without added modifier – OD600, strain BY4716, 24 h, basal condition, primary screen (AID 1173); conditions: S. cerevisiae BY4716 growth, OD600, 24 h; higher = more signal, called active from +8 up or from −8 down
[13] = viability profiling in MM1S myeloma cells – cell-based, resazurin fluorescence, basal, 24 h, PK04 Diversity Set, profiling panel (AID 1174); conditions: higher = more signal, called active from +8 up or from −8 down; note: test concentration not given here
[14] = molecular target: Dihydroorotate dehydrogenase (quinone), mitochondrial (Plasmodium falciparum (isolate 3D7)) (UniProt Q08210); experiment: inhibition of P. falciparum DHODH – biochemical, C-terminal His tag, absorbance 600 nm, primary screen (AID 1175); conditions: PfDHODH enzyme, DCIP absorbance 600 nm; higher = more signal, called active from +8 up or from −8 down;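 note: recombinant parasite enzyme with a five histidine tag at its C terminus; test concentration not given here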
Sequence of Dihydroorotate dehydrogenase (quinone), mitochondrial (Plasmodium falciparum (isolate 3D7)) (Q08210 whole entry, looked up): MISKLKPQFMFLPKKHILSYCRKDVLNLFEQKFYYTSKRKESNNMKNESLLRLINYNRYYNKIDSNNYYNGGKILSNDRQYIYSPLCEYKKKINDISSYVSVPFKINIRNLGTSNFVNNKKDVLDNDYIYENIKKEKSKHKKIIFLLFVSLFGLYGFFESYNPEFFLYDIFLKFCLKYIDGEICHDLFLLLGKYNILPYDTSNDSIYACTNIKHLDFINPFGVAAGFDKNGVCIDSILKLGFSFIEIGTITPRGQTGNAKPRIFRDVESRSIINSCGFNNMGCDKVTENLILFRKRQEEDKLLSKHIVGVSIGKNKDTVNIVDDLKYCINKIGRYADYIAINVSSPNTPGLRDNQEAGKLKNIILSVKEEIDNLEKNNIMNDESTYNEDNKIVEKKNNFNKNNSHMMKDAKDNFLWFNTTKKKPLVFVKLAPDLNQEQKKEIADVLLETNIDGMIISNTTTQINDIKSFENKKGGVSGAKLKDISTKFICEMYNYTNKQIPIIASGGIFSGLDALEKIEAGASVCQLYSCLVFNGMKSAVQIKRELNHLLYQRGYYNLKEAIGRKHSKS

[15] = inhibition of PAO1 biofilm formation – strain PAO1, LB-PBS medium, absorbance 600 nm, primary screen (AID 1176); note: test concentration not given here; conditions: P. aeruginosa PAO1 growth/biofilm, A600, 12 h; higher = more signal
[16] = growth modulation of vineyard yeast isolate – strain RM11-1a, OD600, basal, 24 h, primary screen (AID 1177);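 note: cultures grown under basal conditions with no added stressor; test concentration not given here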; conditions: S. cerevisiae RM11-1a growth, OD600, 24 h; higher = more signal, called active from +8 up or from −8 down
[17] = growth of efflux-deficient E. coli DRC39 – strain DRC39, OD650, 24 h, E. coli filamentation inducers, primary screen (AID 1178);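 note: growth measured as culture turbidity by optical density at 650 nm; test concentration not given here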; conditions: E. coli DRC39 acrAB, higher = more signal, called active from +8 up or from −8 down
[18] = growth of efflux-deficient E. coli DRC39 – strain DRC39, OD650, 48 h, E. coli filamentation inducers, primary screen (AID 1179);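 note: screen aims at cell division blockers that make cells filament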; conditions: E. coli DRC39 delta-acrAB growth, higher = more signal, called active from +8 up or from −8 down
[19] = viability profiling in RPMI8226 myeloma cells – cell-based, resazurin fluorescence, basal, 24 h, PK04 Diversity Set, profiling panel (AID 1180); conditions: higher = more signal;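 note: RPMI8826 multiple myeloma cell line at 5000 cells per well; test concentration not given here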
[20] = molecular target: E3 ubiquitin-protein ligase XIAP (Homo sapiens) (UniProt P98170); experiment: small molecules binding XIAP protein – biophysical, small-molecule microarray, fluorescence 635 nm, primary screen (AID 1181); conditions: higher = more signal;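 note: score merges 667 nm emission and signal to noise over triplicate slides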
Sequence of E3 ubiquitin-protein ligase XIAP (Homo sapiens) (P98170 whole entry, looked up): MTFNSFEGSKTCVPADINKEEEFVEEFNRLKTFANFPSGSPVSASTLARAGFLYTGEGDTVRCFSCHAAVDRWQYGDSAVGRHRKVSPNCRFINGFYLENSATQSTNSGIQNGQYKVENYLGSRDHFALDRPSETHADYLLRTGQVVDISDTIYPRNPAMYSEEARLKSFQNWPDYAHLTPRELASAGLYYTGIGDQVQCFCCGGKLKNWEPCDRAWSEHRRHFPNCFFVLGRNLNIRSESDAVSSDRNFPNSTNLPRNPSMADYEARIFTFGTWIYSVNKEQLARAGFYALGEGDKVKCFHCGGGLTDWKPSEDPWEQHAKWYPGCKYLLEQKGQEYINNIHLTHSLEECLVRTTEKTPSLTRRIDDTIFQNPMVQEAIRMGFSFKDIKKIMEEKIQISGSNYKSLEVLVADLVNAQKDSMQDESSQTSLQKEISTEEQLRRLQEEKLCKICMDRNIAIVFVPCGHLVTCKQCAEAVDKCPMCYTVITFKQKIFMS

| SMILES | z-score [1] | z-score [2] | z-score [3] | z-score [4] | z-score [5] | z-score [6] | z-score [7] | z-score [8] | z-score [9] | z-score [10] | z-score [11] | z-score [12] | z-score [13] | composite z-score [14] | z-score [15] | z-score [16] | z-score [17] | z-score [18] | z-score [19] | composite z-score [20] |
| --- | --- | --- | --- | --- | --- | --- | --- | --- | --- | --- | --- | --- | --- | --- | --- | --- | --- | --- | --- | --- |
| O=C/C=C/c1ccc(/C=C/c2ccccc2)cc1 | 1 | -0.111 | -0.167 | -3.21 | -4.46 | -0.228 | 1.26 (inactive) | -0.949 | -2.1 | 0.22 (inactive) | 0.555 | -16.4 (active) | 0.408 (inactive) | -1.43 (inactive) | 0.668 (inactive) | -1.01 (inactive) | 2.11 (inactive) | 1.56 (inactive) | -3.21 | -0.242 |
| COCCOC(=O)N1C(=O)[C@@]2(c3cc(C#CCNC(N)=O)ccc31)[C@H](c1ccccc1OCCO)N1[C@H](c3ccccc3)[C@H](c3ccccc3)OC(=O)[C@H]1[C@@H]2C(=O)NC[C@H](O)c1ccccc1 | -0.991 | -0.574 | 0.0681 | -0.344 | 0.941 | -1.64 | 0.392 (inactive) | -0.305 | -0.803 | 0.868 (inactive) | 0.904 | 2.79 (inactive) | 0.335 (inactive) | 1.03 (inactive) | 0.87 (inactive) | 2.1 (inactive) | 0.183 (inactive) | -0.32 (inactive) | 0.152 | -0.0911 |
| COc1ccc(C(=O)Nc2ccc(CN3C(=O)[C@]4(O[C@H](CCn5cc(CCO)nn5)[C@@H]([Si](C)(C)c5ccc(OC)cc5)[C@@H]4C)c4ccccc43)cc2)cc1 | -3.11 | -0.616 | -4.54 | -2.68 | -4.37 | 1.17 | 1.3 (inactive) | -1.1 | -1.8 | -3.05 (inactive) | -2.97 | -5.51 (inactive) | -6.19 (inactive) | 0.597 (inactive) | 0.307 (inactive) | 2.44 (inactive) | 1.09 (inactive) | 0.72 (inactive) | -3.23 | -0.0129 |
| CC1=C([C@H](O)CCc2ccccc2)[C@H](CO)[C@@H]2C(=O)N(Cc3ccccc3)C(=O)[C@@H]2C1 | -0.286 | -0.0776 | -0.352 | -0.0162 | 0.445 | 0.567 | 0.714 (inactive) | 0.331 | -1.5 | 0.76 (inactive) | 0.325 | -3.02 (inactive) | 0.169 (inactive) | -1.68 (inactive) | 0.0694 (inactive) | 0.0743 (inactive) | 1.6 (inactive) | 0.204 (inactive) | 0.308 | 0.201 |
